PubChem BioAssay AID1159580 (chemical genetic matrix, 2015)
About 2,000 (36%) of roughly 5,500 compounds were called active. Inconclusive results (about 18%) are left out. No stated cut-off is given here; in the data, active means normalized growth mostly below about 0.91 (no sharp cut-off); inconclusive means no clear call, values can overlap the other calls; inactive means mostly above about 0.92. Some of the results follow.

Experiment: chemical genetic growth profiling, strain panel (AID 1159580);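 further: tested at 20 µM; growth read once vehicle control cultures reached saturation at 30 °C; 1 = growth at the plate median or of vehicle wells; lower values mean less growth of the strain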
Conditions: growth OD

Measured: normalized growth

CO[C@@]1(NC(=O)CSCC#N)C(=O)N2C(C(=O)O)=C(CSc3nnnn3C)CSC21 (some centres not stated)
inactive: S. cerevisiae deletion strains, locus YJR075W, strain HOC1, hits give low values 1.01 | S. cerevisiae deletion strains, locus YKL009W, strain mrt4, hits give low values 1.04 | S. cerevisiae deletion strains, locus YKL068W, hits give low values 1.02 | S. cerevisiae deletion strains, locus YKL085W, strain MDH1 (second series), hits give low values 1.03 | S. cerevisiae deletion strains, locus YKL085W, strain MDH1, hits give low values 1.03 | S. cerevisiae deletion strains, locus YKL160W, strain elf1, hits give low values 0.959 | S. cerevisiae deletion strains, locus YKL190W, strain CNB1, hits give low values 0.995 | S. cerevisiae deletion strains, locus YKR001C, strain vps1, hits give low values 1.04 | S. cerevisiae deletion strains, locus YKR026C, strain gcn3, hits give low values 0.996 | S. cerevisiae deletion strains, locus YKR091W, strain srl3, hits give low values 0.982 | S. cerevisiae deletion strains, locus YLL001W, strain dnm1, hits give low values 0.96 | S. cerevisiae deletion strains, locus YLL026W, hits give low values 0.986 | S. cerevisiae deletion strains, locus YLL041C, strain sdh2, hits give low values 0.978 | S. cerevisiae deletion strains, locus YLR027C, strain aat2, hits give low values 0.99 | S. cerevisiae deletion strains, locus YLR039C, strain RIC1, hits give low values 1.07 | S. cerevisiae deletion strains, locus YLR058C, strain SHM2, hits give low values 1.01 | S. cerevisiae deletion strains, locus YLR102C, strain apc9, hits give low values 1.04 | S. cerevisiae deletion strains, locus YLR113W, strain HOG1, hits give low values 0.96 | S. cerevisiae deletion strains, locus YLR221C, strain rsa3, hits give low values 0.98 | S. cerevisiae deletion strains, locus YLR258W, strain gsy2, hits give low values 0.98 | S. cerevisiae deletion strains, locus YLR262C, strain YPT6 (second series), hits give low values 0.981 | S. cerevisiae deletion strains, locus YLR262C, strain YPT6, hits give low values 1.09 | S. cerevisiae deletion strains, locus YLR268W, strain sec22, hits give low values 1.02 | S. cerevisiae deletion strains, locus YLR320W, strain mms22, hits give low values 0.953 | S. cerevisiae deletion strains, locus YLR330W, strain CHS5, hits give low values 1.01 | S. cerevisiae deletion strains, locus YLR342W, strain FKS1 (second series), hits give low values 1.01 | S. cerevisiae deletion strains, locus YLR342W, strain FKS1, hits give low values 0.967 | S. cerevisiae deletion strains, locus YLR357W, strain rsc2, hits give low values 0.915 | S. cerevisiae deletion strains, locus YLR370C, strain arc18, hits give low values 0.984 | S. cerevisiae deletion strains, locus YLR371W, strain rom2, hits give low values 1.04 | S. cerevisiae deletion strains, locus YLR384C, strain iki3, hits give low values 1 | S. cerevisiae deletion strains, locus YLR418C, strain cdc73, hits give low values 1.04 | S. cerevisiae deletion strains, locus YML016C, strain PPZ1, hits give low values 1.01 | S. cerevisiae deletion strains, locus YML032C, strain rad52, hits give low values 1.05 | S. cerevisiae deletion strains, locus YML120C, strain ndi1, hits give low values 0.988 | S. cerevisiae deletion strains, locus YML124C, strain tub3, hits give low values 1.02 | S. cerevisiae deletion strains, locus YMR058W, strain fet3, hits give low values 1.01 | S. cerevisiae deletion strains, locus YMR078C, strain ctf18, hits give low values 1.03 | S. cerevisiae deletion strains, locus YMR125W, strain sto1, hits give low values 1.01 | S. cerevisiae deletion strains, locus YMR129W, hits give low values 0.995 | S. cerevisiae deletion strains, locus YMR205C, strain PFK2, hits give low values 0.965 | S. cerevisiae deletion strains, locus YMR223W, strain ubp8, hits give low values 1.04 | S. cerevisiae deletion strains, locus YMR231W, strain pep5, hits give low values 0.985 | S. cerevisiae deletion strains, locus YMR263W, strain SAP30, hits give low values 1.01 | S. cerevisiae deletion strains, locus YMR307W, strain GAS1, hits give low values 1.05 | S. cerevisiae deletion strains, locus YNL067W, strain RPL9B, hits give low values 1.01 | S. cerevisiae deletion strains, locus YNL071W, strain lat1, hits give low values 0.991 | S. cerevisiae deletion strains, locus YNL128W, strain TEP1, hits give low values 1.02 | S. cerevisiae deletion strains, locus YNL153C, strain GIM3, hits give low values 1.01 | S. cerevisiae deletion strains, locus YNL183C, strain NPR1, hits give low values 0.926 | S. cerevisiae deletion strains, locus YNL209W, strain ssb2, hits give low values 0.988 | S. cerevisiae deletion strains, locus YNL233W, strain BNI4, hits give low values 1.02 | S. cerevisiae deletion strains, locus YNL248C, strain rpa49, hits give low values 0.973 | S. cerevisiae deletion strains, locus YNL250W, strain rad50, hits give low values 1.05 | S. cerevisiae deletion strains, locus YNL271C, strain bni1, hits give low values 1.04 | S. cerevisiae deletion strains, locus YNL298W, strain CLA4, hits give low values 1.04 | S. cerevisiae deletion strains, locus YNL307C, strain MCK1, hits give low values 1.04 | S. cerevisiae deletion strains, locus YNL322C, strain KRE1 (second series), hits give low values 0.959 | S. cerevisiae deletion strains, locus YNL322C, strain KRE1, hits give low values 1.02 | S. cerevisiae deletion strains, locus YNR049C, strain mso1, hits give low values 0.975 | S. cerevisiae deletion strains, locus YNR052C, strain pop2, hits give low values 1.05 | S. cerevisiae deletion strains, locus YOL006C, strain TOP1, hits give low values 1.03 | S. cerevisiae deletion strains, locus YOL012C, strain htz1 1.23 | S. cerevisiae deletion strains, locus YOL147C, strain pex11, hits give low values 1.03 | S. cerevisiae deletion strains, locus YOR001W, strain rrp6, hits give low values 1.01 | S. cerevisiae deletion strains, locus YOR061W, strain CKA2, hits give low values 1.01 | S. cerevisiae deletion strains, locus YOR069W, strain VPS5, hits give low values 1.01 | S. cerevisiae deletion strains, locus YOR070C, strain gyp1, hits give low values 0.989 | S. cerevisiae deletion strains, locus YOR080W, strain dia2, hits give low values 0.997 | S. cerevisiae deletion strains, locus YOR083W, strain WHI5, hits give low values 0.913 | S. cerevisiae deletion strains, locus YOR106W, strain vam3, hits give low values 0.968 | S. cerevisiae deletion strains, locus YOR136W, strain idh2, hits give low values 1.04 | S. cerevisiae deletion strains, locus YOR144C, strain elg1, hits give low values 1.02 | S. cerevisiae deletion strains, locus YOR184W, strain ser1, hits give low values 1.05 | S. cerevisiae deletion strains, locus YOR231W, strain MKK1, hits give low values 0.976 | S. cerevisiae deletion strains, locus YOR265W, strain rbl2, hits give low values 0.974 | S. cerevisiae deletion strains, locus YOR270C, strain vph1, hits give low values 0.993 | S. cerevisiae deletion strains, locus YOR290C, strain snf2, hits give low values 0.966 | S. cerevisiae deletion strains, locus YOR316C, strain cot1, hits give low values 1.03 | S. cerevisiae deletion strains, locus YPL051W, strain arl3, hits give low values 0.98 | S. cerevisiae deletion strains, locus YPL055C, strain LGE1, hits give low values 1.05 | S. cerevisiae deletion strains, locus YPL078C, strain atp4, hits give low values 0.98 | S. cerevisiae deletion strains, locus YPL106C, strain sse1, hits give low values 0.948 | S. cerevisiae deletion strains, locus YPL240C, strain hsp82, hits give low values 0.997 | S. cerevisiae deletion strains, locus YPL241C, strain CIN2, hits give low values 1.01 | S. cerevisiae deletion strains, locus YPL256C, strain CLN2, hits give low values 1 | S. cerevisiae deletion strains, locus YPR119W, strain clb2, hits give low values 1.04 | S. cerevisiae deletion strains, locus YPR141C, strain kar3, hits give low values 1.05 | S. cerevisiae deletion strains, locus YPR163C, strain tif3, hits give low values 1.03 | S. cerevisiae deletion strains, locus YPR167C, strain met16, hits give low values 1.04 | S. cerevisiae deletion strains, strain wtn01, hits give low values 1.02 | S. cerevisiae strains, strain wild type, hits give low values 1.01
